Reference: the supplement of paper PMC10849652
Targets with a hit are over-represented here; the source holds about 8,800 in all. About 0.5% of all pairs of compound and target were hits. Unmarked numbers belong to inactive results.

Experiments:
Assay in all cases: log2 fold change, soluble protein after heating vs DMSO (PISA); higher = thermal stabilisation; K562 lysate, 10 uM; active = over 0.2 and 3.5 SD of the protein, either way, in both replicates (recomputed)
nilotinib = compound: Cc1cn(-c2cc(NC(=O)c3ccc(C)c(Nc4nccc(-c5cccnc5)n4)c3)cc(C(F)(F)F)c2)cn1 [nilotinib]
How it was run: (§1)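 Quantification was by TMTpro 16plex LC-MS/MS with equalised channel sums, applied to the supernatant after 21,000xg for 90 min. Samples were crude K562 extract at 1 mg/mL protein in PBS pH 7.4 with 1 mM MgCl2, treated with 10 μM compound for 30 min, heated for 3 min across 48°C-58°C, pooled and brought to 0.5% NP-40 at 4°C. Values are log-two fold changes in thermal stability relative to solvent controls, from duplicates.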

[1] = compound: Cc1nc(Nc2n[nH]c3c2CN(C(=O)N[C@H](CN(C)C)c2ccccc2)C3(C)C)c2sccc2n1
How it was run: as §1

dasatinib = compound: Cc1nc(Nc2ncc(C(=O)Nc3c(C)cccc3Cl)s2)cc(N2CCN(CCO)CC2)n1 [dasatinib]
How it was run: as §1

[2] = compound: Cc1ncc(-c2ccnc(Nc3ccc(S(C)(=O)=O)cc3)n2)n1C(C)C
How it was run: as §1

[3] = compound: Cn1cc(-c2ccc3c(c2)CCN3C(=O)Cc2cccc(C(F)(F)F)c2)c2c(N)ncnc21
How it was run: as §1

quisinostat = compound: Cn1cc(CNCC2CCN(c3ncc(C(=O)NO)cn3)CC2)c2ccccc21 [quisinostat]
How it was run: as §1

tipifarnib = compound: Cn1cncc1[C@@](N)(c1ccc(Cl)cc1)c1ccc2c(c1)c(-c1cccc(Cl)c1)cc(=O)n2C [tipifarnib]
How it was run: as §1

[4] = compound: NC(=O)Nc1cc(-c2cccc(F)c2)sc1C(=O)N[C@H]1CCCNC1
How it was run: as §1

[5] = compound: NC(=O)c1cnc(N[C@@H]2CCCC[C@@H]2N)nc1Nc1cccc(-n2nccn2)c1
How it was run: as §1

[6] = compound: NC1(c2ccc(-c3nc4ccn5c(=O)[nH]nc5c4cc3-c3ccccc3)cc2)CCC1
How it was run: as §1

UniProt Q8IXH7, sequence (Q8IXH7 whole entry, looked up): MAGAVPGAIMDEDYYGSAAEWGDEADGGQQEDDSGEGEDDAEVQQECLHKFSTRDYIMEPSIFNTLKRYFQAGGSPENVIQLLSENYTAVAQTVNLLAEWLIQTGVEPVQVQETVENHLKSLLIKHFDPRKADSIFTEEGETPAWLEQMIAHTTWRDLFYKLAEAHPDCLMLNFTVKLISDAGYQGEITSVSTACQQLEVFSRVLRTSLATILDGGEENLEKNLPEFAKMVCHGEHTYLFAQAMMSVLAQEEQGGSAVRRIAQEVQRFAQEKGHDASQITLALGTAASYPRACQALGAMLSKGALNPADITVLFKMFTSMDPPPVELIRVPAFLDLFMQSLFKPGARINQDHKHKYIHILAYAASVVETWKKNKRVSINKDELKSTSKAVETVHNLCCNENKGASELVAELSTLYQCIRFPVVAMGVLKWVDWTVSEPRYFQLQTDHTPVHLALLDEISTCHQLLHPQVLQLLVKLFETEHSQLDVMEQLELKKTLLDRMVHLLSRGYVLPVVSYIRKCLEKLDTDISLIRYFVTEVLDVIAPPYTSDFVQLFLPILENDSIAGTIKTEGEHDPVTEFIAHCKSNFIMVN
UniProt O00221, sequence (O00221 whole entry, looked up): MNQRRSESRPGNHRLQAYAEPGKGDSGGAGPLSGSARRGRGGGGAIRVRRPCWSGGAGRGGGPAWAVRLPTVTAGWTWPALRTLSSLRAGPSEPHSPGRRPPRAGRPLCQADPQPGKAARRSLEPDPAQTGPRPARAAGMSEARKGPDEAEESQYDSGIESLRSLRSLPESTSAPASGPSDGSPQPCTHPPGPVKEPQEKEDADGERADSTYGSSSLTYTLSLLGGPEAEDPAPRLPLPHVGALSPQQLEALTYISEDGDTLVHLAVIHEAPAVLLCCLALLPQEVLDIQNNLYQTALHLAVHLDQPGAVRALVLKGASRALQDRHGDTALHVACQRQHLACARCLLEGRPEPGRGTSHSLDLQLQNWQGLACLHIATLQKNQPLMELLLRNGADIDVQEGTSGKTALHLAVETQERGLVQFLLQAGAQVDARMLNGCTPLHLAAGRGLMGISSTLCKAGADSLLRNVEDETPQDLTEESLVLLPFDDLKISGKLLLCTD
UniProt Q9NVE7, sequence (Q9NVE7 whole entry, looked up): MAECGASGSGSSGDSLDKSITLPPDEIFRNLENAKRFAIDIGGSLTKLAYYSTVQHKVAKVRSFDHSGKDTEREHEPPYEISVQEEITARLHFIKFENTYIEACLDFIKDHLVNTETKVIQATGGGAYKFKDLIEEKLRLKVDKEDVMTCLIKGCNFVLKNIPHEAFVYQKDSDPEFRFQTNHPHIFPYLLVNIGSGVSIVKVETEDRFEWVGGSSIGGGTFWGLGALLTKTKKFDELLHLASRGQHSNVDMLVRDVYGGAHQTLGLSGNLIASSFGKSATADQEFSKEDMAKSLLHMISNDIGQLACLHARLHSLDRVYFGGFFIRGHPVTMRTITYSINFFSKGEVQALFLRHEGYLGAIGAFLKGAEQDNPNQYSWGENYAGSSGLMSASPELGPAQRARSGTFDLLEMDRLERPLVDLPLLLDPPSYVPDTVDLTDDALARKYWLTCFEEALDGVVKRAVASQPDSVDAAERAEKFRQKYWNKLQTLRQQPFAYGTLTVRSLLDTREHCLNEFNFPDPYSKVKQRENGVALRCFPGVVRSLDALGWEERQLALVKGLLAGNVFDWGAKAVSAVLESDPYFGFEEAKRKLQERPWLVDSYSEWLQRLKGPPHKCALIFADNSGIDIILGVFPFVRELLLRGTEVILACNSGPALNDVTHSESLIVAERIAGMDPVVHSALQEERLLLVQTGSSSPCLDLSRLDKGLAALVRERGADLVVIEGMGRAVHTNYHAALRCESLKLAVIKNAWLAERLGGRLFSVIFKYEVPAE
UniProt P08651, sequence (P08651 whole entry, looked up): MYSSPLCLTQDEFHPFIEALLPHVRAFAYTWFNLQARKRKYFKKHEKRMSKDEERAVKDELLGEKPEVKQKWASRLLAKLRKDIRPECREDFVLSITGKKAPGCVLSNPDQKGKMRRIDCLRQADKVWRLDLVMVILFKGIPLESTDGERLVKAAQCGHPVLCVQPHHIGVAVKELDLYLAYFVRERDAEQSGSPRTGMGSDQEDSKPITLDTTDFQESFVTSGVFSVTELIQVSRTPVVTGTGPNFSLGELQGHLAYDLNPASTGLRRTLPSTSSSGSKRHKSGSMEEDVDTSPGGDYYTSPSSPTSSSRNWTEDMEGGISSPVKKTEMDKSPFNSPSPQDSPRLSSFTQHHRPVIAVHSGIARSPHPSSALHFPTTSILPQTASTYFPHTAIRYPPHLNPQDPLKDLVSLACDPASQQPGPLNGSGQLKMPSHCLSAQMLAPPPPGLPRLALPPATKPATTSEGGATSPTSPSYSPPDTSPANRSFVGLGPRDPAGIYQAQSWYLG
UniProt O75607, sequence (O75607 whole entry, looked up): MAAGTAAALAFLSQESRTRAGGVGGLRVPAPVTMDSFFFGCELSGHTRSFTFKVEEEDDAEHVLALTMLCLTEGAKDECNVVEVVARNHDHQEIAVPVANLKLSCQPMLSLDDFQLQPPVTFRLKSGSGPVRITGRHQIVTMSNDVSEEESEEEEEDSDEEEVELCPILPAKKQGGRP
UniProt Q15021, sequence (Q15021 whole entry, looked up): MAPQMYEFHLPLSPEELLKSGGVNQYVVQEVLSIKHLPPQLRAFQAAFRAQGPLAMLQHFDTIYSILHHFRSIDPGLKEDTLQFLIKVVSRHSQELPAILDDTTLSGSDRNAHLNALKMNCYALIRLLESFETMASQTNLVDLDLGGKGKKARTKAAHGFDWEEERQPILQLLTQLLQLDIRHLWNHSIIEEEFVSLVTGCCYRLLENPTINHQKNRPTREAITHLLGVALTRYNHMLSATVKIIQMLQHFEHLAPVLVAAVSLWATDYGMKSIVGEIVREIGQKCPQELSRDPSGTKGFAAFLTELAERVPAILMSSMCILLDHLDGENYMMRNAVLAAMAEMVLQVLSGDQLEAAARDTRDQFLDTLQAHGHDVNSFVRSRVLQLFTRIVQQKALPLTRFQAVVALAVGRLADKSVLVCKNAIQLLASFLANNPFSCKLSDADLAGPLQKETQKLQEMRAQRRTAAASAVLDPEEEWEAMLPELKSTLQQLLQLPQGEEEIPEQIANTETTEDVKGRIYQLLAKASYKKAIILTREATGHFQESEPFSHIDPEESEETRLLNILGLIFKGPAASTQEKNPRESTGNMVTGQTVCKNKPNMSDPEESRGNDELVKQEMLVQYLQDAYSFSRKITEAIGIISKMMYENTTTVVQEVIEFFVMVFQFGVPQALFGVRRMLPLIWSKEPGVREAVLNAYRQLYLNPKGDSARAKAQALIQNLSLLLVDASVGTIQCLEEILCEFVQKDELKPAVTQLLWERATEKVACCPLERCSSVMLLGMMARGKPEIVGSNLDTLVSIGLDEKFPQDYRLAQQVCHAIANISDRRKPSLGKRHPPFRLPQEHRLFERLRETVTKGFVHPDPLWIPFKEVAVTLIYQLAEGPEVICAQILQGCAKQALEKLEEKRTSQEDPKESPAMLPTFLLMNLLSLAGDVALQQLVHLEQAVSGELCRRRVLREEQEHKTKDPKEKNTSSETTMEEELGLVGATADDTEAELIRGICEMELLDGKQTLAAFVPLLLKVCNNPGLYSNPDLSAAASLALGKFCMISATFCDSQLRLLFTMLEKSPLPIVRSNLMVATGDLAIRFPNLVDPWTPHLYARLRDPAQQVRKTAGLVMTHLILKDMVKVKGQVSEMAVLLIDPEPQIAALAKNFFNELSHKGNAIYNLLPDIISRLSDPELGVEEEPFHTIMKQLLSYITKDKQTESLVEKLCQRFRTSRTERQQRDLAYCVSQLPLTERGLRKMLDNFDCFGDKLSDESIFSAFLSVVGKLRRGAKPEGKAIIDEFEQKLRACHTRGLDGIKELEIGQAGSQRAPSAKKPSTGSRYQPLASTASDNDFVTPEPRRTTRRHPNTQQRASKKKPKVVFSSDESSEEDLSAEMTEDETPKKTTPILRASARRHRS
UniProt Q9BTC8, sequence (Q9BTC8 whole entry, looked up): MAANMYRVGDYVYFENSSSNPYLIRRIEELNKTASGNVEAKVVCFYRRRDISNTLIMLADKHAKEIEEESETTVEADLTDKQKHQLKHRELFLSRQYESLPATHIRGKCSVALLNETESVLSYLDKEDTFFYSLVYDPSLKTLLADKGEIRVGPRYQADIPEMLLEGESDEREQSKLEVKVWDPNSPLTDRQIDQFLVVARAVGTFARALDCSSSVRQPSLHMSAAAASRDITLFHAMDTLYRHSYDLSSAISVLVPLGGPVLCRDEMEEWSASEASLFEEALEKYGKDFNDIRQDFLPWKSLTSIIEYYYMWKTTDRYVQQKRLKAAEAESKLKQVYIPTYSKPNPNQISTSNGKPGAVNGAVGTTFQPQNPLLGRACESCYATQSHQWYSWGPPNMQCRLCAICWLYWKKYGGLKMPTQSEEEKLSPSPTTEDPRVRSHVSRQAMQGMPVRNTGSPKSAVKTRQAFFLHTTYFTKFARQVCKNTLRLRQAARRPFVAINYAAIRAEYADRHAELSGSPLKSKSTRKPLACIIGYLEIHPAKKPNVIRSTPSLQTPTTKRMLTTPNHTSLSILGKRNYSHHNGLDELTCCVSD
UniProt P80303, sequence (P80303 whole entry, looked up): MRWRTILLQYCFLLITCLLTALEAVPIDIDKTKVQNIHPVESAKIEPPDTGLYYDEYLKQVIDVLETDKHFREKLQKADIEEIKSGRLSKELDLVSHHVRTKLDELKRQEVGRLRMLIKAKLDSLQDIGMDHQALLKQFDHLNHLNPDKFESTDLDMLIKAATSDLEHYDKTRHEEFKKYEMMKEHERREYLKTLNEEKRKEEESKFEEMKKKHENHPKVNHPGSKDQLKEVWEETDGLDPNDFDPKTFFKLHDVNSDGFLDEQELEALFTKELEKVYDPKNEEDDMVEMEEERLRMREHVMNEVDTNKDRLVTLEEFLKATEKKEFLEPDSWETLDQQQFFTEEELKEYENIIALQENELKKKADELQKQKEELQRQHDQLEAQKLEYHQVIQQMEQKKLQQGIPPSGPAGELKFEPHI

Target | log2 fold change (nilotinib) | log2 fold change [1] | log2 fold change (dasatinib) | log2 fold change [2] | log2 fold change [3] | log2 fold change (quisinostat) | log2 fold change (tipifarnib) | log2 fold change [4] | log2 fold change [5] | log2 fold change [6]
MRPS31 (UniProt Q92665) | -0.005 | -0.002 | -0.034 | 0.034 | 0.002 | -0.046 | 0.015 | 0.022 | -0.026 | -0.014
NCOR2 (UniProt C9J0Q5) | 0.09 | -0.034 | -0.082 | 0.043 | -0.015 | -0.034 | -0.045 | 0.047 | 0.025 | 0.022
N4BP2 (UniProt Q86UW6) | 0.026 | 0.036 | -0.024 | -0.043 | 0.061 | -0.001 | -0.061 | 0.037 | -0.018 | -0.048
NPM3 (UniProt O75607) | -0.039 | -0.012 | 0.065 | 0.049 | 0.024 | -0.024 | -0.027 | 0.019 | 0.03 | -0.029
PAFAH1B3 (UniProt Q15102) | 0.005 | 0.036 | -0.057 | -0.026 | 0.03 | 0.01 | -0.01 | -0.009 | 0.031 | 0.021
NCAPH2 (UniProt Q6IBW4) | -0.029 | 0 | -0.011 | -0.048 | 0.066 | 0.051 | -0.014 | 0.058 | 0.004 | 0.025
NCAPD2 (UniProt Q15021) | 0.006 | 0.01 | -0.037 | -0.001 | 0.031 | -0.064 | -0.019 | 0.044 | 0.003 | -0.009
PANK4 (UniProt Q9NVE7) | 0.028 | -0.006 | -0.086 | -0.006 | 0.003 | -0.054 | 0.009 | 0.038 | -0.003 | -0.045
NUCB2 (UniProt P80303) | -0.016 | 0.015 | 0.007 | -0.019 | -0.009 | 0.016 | 0.011 | -0.003 | -0.001 | 0.014
NGLY1 (UniProt Q96IV0) | -0.004 | 0.02 | -0.038 | 0.008 | 0.042 | -0.104 | -0.016 | 0.041 | -0.005 | -0.03
NFKBIE (UniProt O00221) | -0.074 | 0.014 | -0.053 | 0.424 (active) | 0.002 | -0.004 | -0.112 | 0.025 | 0.061 | -0.024
NELFCD (UniProt Q8IXH7) | -0.024 | 0.015 | -0.019 | -0.025 | 0.034 | -0.083 | -0.032 | 0.046 | 0.013 | -0.031
MTA3 (UniProt Q9BTC8) | 0.034 | -0.059 | -0.005 | -0.019 | -0.017 | -0.061 | 0.009 | 0.03 | 0.005 | -0.047
NUP210 (UniProt Q8TEM1) | -0.019 | -0.008 | -0.08 | 0.009 | 0.001 | 0.084 | -0.043 | -0.01 | 0.059 | -0.019
NFIC (UniProt P08651) | -0.058 | -0.162 | 0.014 | -0.114 | 0.022 | -0.072 | 0.014 | 0.029 | 0.098 | 0.016
